Rab9 prom act – Rab9 promoter activation | AID 485297 | Huh7 Rab9 promoter-luciferase reporter, luminescence, 24 h | Potency, µM (series often up to 9.22 µM), without a hit: at the top dose activation, negative = inhibition, usual class: activators | 2.8% of 320,000 active; note: % of control where 0% means no effect; nearly all actives have a fitted effect of over 60% in size
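Cell-based reporter: Huh7 stable for Rab9 promoter-driven luciferase, plated in reduced-serum medium with 10% FBS at 1500 cells/well, compound-treated 24 h at 37 °C, luminescence read after 10 min reagent.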
NPC1 promoter act – NPC1 promoter activation | AID 485313 | 2.4% of 320,000 active | Huh7 NPC1 promoter luciferase reporter, 24 h | Potency, µM (top dose mostly 9.22 µM), inactives show at the top dose activation, actives largely listed as activators; note: % of control where 0% means no effect; nearly all actives have a fitted effect of over 60% in size
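Cells: Huh7 expressing luciferase under the NPC1 promoter, 1500/well. Seeded 2 h, compound added, incubated 24 h at 37 °C. Luciferase reagent, 10 min ambient, then luminescence.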
SMN2 splice up – increases expression of the SMN2 splice variant. HEK293 SMN2-luciferase splicing reporter, luminescence, 30-36 h. Potency, µM (doses to about 46.1 µM), inactives show at the top dose activity change, positive = activation, actives largely listed as activators. 2.8% of 210,000 active. AID 1458; note: % of control where 0% means no effect; nearly all actives have a fitted effect of over 55% in size
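qHTS luciferase splicing reporter: luminescence rises when SMN2 exon 7 is included in transfected HEK293 cells. Compound exposure lasted 30-36 h at 37C, with 4.5 mM final sodium butyrate as control, followed by a ONE-Glo read.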
ELG1 genotoxic – genotoxicity induction in ELG1-luciferase HEK293T cells. HEK293T ELG1-luciferase reporter, luminescence, 16 h. 1.3% of 330,000 active. Potency, µM (highest dose often 46 µM), inactives show at the highest dose activity change, positive = activation, usual class: activators; note: % of control where 0% means no effect; nearly all actives have a fitted effect of over 60% in size
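Genotoxic stress is detected as increased luminescence from luciferase-tagged ELG1 in HEK293T cells, measured with ONE-Glo after a 16 hr treatment at 37 °C.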
FLuc counter – inhibits or activates purified firefly luciferase, miR-21 counter-screen | AID 588342 | Potency, µM (titrated, usually from 57.5 µM), for inactives: at the highest dose activity change, negative = inhibition, most hits filed as inhibitors | 6.9% of 360,000 active | purified FLuc, Km substrates, luminescence inhibition;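 note: plate controls were vehicle for no effect and reference inhibitor for full effect; nearly all actives have a fitted effect of over 55% in size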
Target sequence (P08659 whole entry, looked up): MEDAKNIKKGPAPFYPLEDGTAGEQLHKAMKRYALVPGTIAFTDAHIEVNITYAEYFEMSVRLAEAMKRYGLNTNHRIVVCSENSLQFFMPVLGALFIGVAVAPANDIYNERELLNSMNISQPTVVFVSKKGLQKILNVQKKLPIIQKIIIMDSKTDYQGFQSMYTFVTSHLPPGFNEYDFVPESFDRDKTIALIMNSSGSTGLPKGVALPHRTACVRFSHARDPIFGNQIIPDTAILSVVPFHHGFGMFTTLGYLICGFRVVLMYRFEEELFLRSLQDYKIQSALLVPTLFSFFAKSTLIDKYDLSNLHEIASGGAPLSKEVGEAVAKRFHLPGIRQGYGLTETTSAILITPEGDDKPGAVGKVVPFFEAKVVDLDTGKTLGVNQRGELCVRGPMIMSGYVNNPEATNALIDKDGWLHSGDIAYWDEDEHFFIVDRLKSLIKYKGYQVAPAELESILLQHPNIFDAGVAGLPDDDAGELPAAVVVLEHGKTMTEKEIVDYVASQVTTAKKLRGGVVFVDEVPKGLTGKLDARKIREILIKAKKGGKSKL
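Biochemical qHTS of compounds, final roughly 60 µM downward over six points, against 10 nM purified firefly luciferase using Km concentrations of substrates (10 uM D-luciferin, 10 uM ATP) in Tris acetate pH 7.5 buffer; luminescence output.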
uPA generation – inhibitors of cell surface uPA generation | Potency, µM (doses to about 38.3 µM), for the others: top-dose activity change, negative = inhibition, hits mostly inhibitors | 0.31% of 330,000 active | AID 540303 | cell surface uPA generation assay, qHTS; active = well fitted inhibition curve with a large enough effect; inconclusive = small, poorly fitted or top-dose-only effect; inactive = no such curve, though single readings can be large or run the other way; tested in mouse RAW 264.7 cells; note: % is set by controls: 0 for no effect and ±100 for the full control effect; nearly all actives have a fitted effect of over 55% in size
Numbers without * were called inactive; ? = inconclusive; nt = not tested or not shown; [ ] = dose if it differs, or a comment. A selection: hits, their analogues and other compounds. The true share with any hit is near 7.3%. Unless noted, calls come from the whole dose curve; as a rule, active = well fitted curve in the direction sought with a large enough effect; inconclusive = small, poorly fitted or top-dose-only effect, or another doubt; inactive = no such curve, though single readings can be large; an effect the other way counts as inactive or inconclusive. Potency is the fitted concentration of half-maximal effect.

SMILES	Rab9 prom act	NPC1 promoter act	SMN2 splice up	ELG1 genotoxic	FLuc counter	uPA generation
O=C1C2C(C(=O)N1c1ccncc1)C1C=CC2C12CC2 (stereo not drawn)	-10%	5%	2%	2%	0%	3%
Cc1ccc2[nH]c3c(N4CCOCC4)ncnc3c2c1	3%	1%	-42%	6%	17µM*	-6%
CCSc1nsc(NC(=O)Nc2ccccc2Cl)n1	nt	nt	nt	nt	nt	-2%
CCc1cccc(NC(=O)Cn2nc(-c3cc(C)ccc3C)ccc2=O)c1	nt	nt	1%	nt	-15%	nt
CCOC(=O)c1c(-c2ccc(OC)c(OC)c2)csc1NC(=O)c1ccc(F)cc1	nt	nt	8%	nt	0%	nt
CCc1cc2c(=O)n(CC(C)C)cnc2s1	?	?	14µM*	-1%	?	-23%
CC1CCCN(c2ncnc3c2cnn3-c2ccc(Cl)cc2)C1 (stereo not drawn)	-29%	-38%	nt	1%	0.095µM*	2.2µM*
O=C(/C=C/c1cccc(F)c1)c1ccc(N2CCOCC2)cc1	?	?	nt	?	1.1µM*	0%
Cc1ccc(C(=O)COc2ccccc2-c2ccccc2)cc1	-4%	-2%	-12%	0%	0%	-6%
C(=N\Nc1nccc(-c2cccnc2)n1)/c1ccccc1	1.3µM*	1.8µM*	nt	12%	4.8µM*	?
Oc1c(/C=N/Nc2cccc3cccnc23)ccc2ccccc12	3.2µM*	?	11µM*	?	?	0%
O=Cc1cccc(OC(=O)/C=C/c2ccco2)c1	13%	?	nt	?	27µM*	-6%
Cc1cccc(CNC(=O)C2CCN(c3nnc(-n4c(C)ccc4C)s3)CC2)c1	nt	nt	8%	nt	-8%	nt
Cc1cc(C(=O)COc2ccccc2C(N)=O)c(C)n1CC1CCCO1 (stereo not drawn)	-9%	-26%	-93%	-6%	?	0%
COc1ccc(NC(=O)Cn2c(=O)n(CCCC(=O)NCc3ccccc3Cl)c(=O)c3ccccc32)c(OC)c1	nt	nt	-2%	nt	-6%	nt
O=C(N/N=C/c1ccc2c(c1)OCO2)c1ccc(NC(=O)c2ccc(F)cc2)cc1	8%	0%	nt	0%	-6%	1%
Cc1ccc(-c2cc3onc(-c4ccccc4)c3c(=O)n2C)cc1	?	?	nt	?	0.13µM*	?
Cc1ccc(C)c(NC(=O)CSc2nc(-c3ccccc3)c(C#N)c(=O)[nH]2)c1	nt	nt	nt	nt	-4%	nt
COc1cccc(OC)c1C(=O)Nc1cccc(-c2ccc3nncn3n2)c1	-10%	-7%	26%	17%	-1%	-1%
CCc1c(C)nc2[nH]nc(-c3ccccc3)n2c1=O	9%	14%	nt	?	21µM*	-1%
CCOC(=O)Cc1csc(NC(=O)c2ccncc2)n1	-3%	0%	-27%	-6%	-3%	-2%
O=C(Nc1cc2c(cc1C(=O)c1cccc(Br)c1)OCCO2)c1ccccc1F	nt	nt	0%	nt	1%	nt
CC(=O)c1cccc(NC(=O)NCc2ccccn2)c1	?	?	16µM*	9.2µM*	9.5µM*	nt
c1ccc(CNc2ccc3ccccc3n2)nc1	?	2.2µM*	?	?	4.8µM*	-27%
Cc1ccccc1Cn1c2ccccc2c2cnn(CC(=O)NC(C)CCc3ccccc3)c(=O)c21 (stereo not drawn)	nt	nt	1%	nt	3%	nt
SMILES	Rab9 prom act	NPC1 promoter act	SMN2 splice up	ELG1 genotoxic	FLuc counter	uPA generation
CCCC1=NN(c2ccc([N+](=O)[O-])cc2)C(=O)/C1=C/N(C)C	1%	18%	28%	13%	11µM*	8%
Cc1ccc(NC(=O)CCCn2nc(C)c3sc4ccccc4c3c2=O)c(Cl)c1	nt	nt	nt	nt	6µM*	nt
O=C(Nc1cccc2ncccc12)c1ccc([N+](=O)[O-])o1	4%	-3%	nt	-13%	-2%	-15%
O=C(O)[C@@H]1CCCN1Cc1c[nH]c2ccccc12	nt	nt	-12%[9.22 µM]	nt	nt	nt
CCOC(=O)NC(=O)c1cn(CCNCCO)c(=O)[nH]c1=O	-10%	0%	3%	1%	-2%	7%
CCCOC(=O)c1ccc(Cn2nnc3sc4c(c3c2=O)CCC(C)C4)cc1 (stereo not drawn)	nt	nt	4%	nt	-1%	nt
COc1ccc(C(=O)Nc2cc(C)c(NC(=O)c3ccccn3)cn2)cc1	?	?	nt	2%	1.1µM*	-2%
COc1ccccc1NC(=O)c1sc2nc(C)c(C(=O)Nc3ccc(C)cc3C)c(-c3cccs3)c2c1N	nt	nt	-3%	nt	-2%	nt
COc1cc(N=Nc2c(O)c3ccccc3[nH]c2=O)c(OC)cc1N=Nc1ccccc1	-1%	3%	nt	-4%	15µM*	5%
c1ccc(-c2nc(-c3ccco3)cs2)nc1	3.5µM*	26%	1%	?	15µM*	nt
O=C(NCCc1ccc(Cl)cc1)c1cnc2sc(N3CCCC3)nn2c1=O	nt	nt	nt	nt	2%	nt
O=C(N/N=C/c1ccc2c(c1)OCO2)c1cccc2ccccc12	3%	-10%	nt	9%	2%	-10%
Clc1cccc(/C=N/Nc2ncnc3ccccc23)c1	4µM*	?	?	?	4.8µM*	1%
COc1ccc(C2=NC(c3ccccc3)CO2)cc1 (stereo not drawn)	3.5µM*	3.2µM*	?	?	1.5µM*	nt
C(#CC1CCCCC1)c1ccc2c(c1)COc1c3ccccc3nn1-2	?	?	nt	19%	4.8µM*	6%
O=C(c1ccncc1)N1CCC[C@@]2(CCN(c3ccccn3)C2)C1	nt	nt	-5%	nt	nt	nt
Nc1cccc(-c2nc3ccccc3[nH]2)c1	4µM*	2.8µM*	13µM*	?	13µM*	nt
O=C(NCc1ccccc1Br)c1ccc2c(c1)nc1n2CCOC1	nt	nt	nt	nt	-3%	nt
Cc1ccc(NC(=O)CSCc2ccco2)cc1	4µM*	?	13µM*	?	15µM*	-1%
COc1ccc(-n2nc(C(=O)NCCc3ccc(OC)c(OC)c3)c3c4ccccc4n(C)c3c2=O)cc1Cl	nt	nt	3%	nt	-2%	nt
CCOC(=O)c1sc(NC(=O)c2ccco2)c(C#N)c1C	-2%	0%	-3%	-2%	13µM*	-3%
Cc1ccc(N=CC2=C(O)CC(C)(C)CC2=O)nc1	1%	0%	-9%	1%	24µM*	0%
Cc1cc2n(n1)C(c1ccco1)Nc1ccccc1-2 (stereo not drawn)	1%	-6%	-2%	3%	0%	-9%
CCc1ccc(NC(=O)Cn2c(=O)n(Cc3ccc4c(c3)OCO4)c(=O)c3oc4ccccc4c32)cc1	nt	nt	nt	nt	0%	nt
CCOC(=O)c1sc(Nc2nc3c(OC)cccc3s2)nc1C	?	?	?	?	6.7µM*	nt
Oc1ccccc1C1NN=C(c2ccccc2)S1 (stereo not drawn)	?	?	nt	?	0.48µM*	-5%
